Experimental data taken from PubChem BioAssay (Tox21).
Inconclusive results are not listed. Activity calls are given as the source filed them. Unless noted, calls come from the whole dose curve; as a rule, active = well fitted curve in the direction sought with a large enough effect in the repeat runs; inconclusive = weak or mixed curves; inactive = no such curve, though single readings can be large; an effect the other way counts as inactive or inconclusive.

Tests used:
[1] = target: Acetylcholinesterase (Homo sapiens) (UniProt P22303); test: Acetylcholinesterase (AChE) small molecule antagonists: enzyme-based qHTS assay with human liver microsomes (AID 1347399; calls by dose curve; note: nearly all actives have a fitted effect of over 60% in size); conditions: Potency: qHTS inhibition; outcome: qHTS inhibition
Summary of the method: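 Recombinant human AChE (50 mU/mL in the enzyme mix) and human liver microsomes (0.25 mg/mL final) were preincubated with compound and NADPH (0.25 mg/mL final) for 30 min at 37 C. Acetylthiocholine/DTNB was then added; thiocholine was read colorimetrically after 10 min at room temperature.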

[2] = target: Acetylcholinesterase (Homo sapiens) (UniProt P22303); test: Acetylcholinesterase (AChE) small molecule antagonists: fluorescence cell-based qHTS assay (AID 1347398; calls by dose curve; note: nearly all actives have a fitted effect of over 50% in size; note: potency is the fitted concentration of half-maximal effect); conditions: Potency: AChE activity; outcome: AChE activity
Summary of the method: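 SH-SY5Y, 2,000 cells/well, attached overnight; cmpd 30 min 37 C; acetylthiocholine/Thiolite Green cocktail 40 min RT; fluorescence Ex/Em 490/520 nm.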

[3] = qHTS assay for small molecules that induce genotoxicity in human embryonic kidney cells expressing luciferase-tagged ATAD5 - cell viability (AID 651634; calls by dose curve; note: nearly all actives have a fitted effect of over 25% in size)
Summary of the method: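 HEK293T ATAD5-luc cells, 2,000/well; compound 15.5 hr, 37C/5% CO2; CellTiter-Fluor 30 min, 37C; fluorescence read.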

[4] = qHTS assay to test for compound auto fluorescence at 535 nm (green) in HEK293 cell free culture (AID 720682)
Summary of the method: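 Compounds were pin-transferred into cell-free DMEM with 10% FBS, and green fluorescence was read at excitation 485 nm and emission 535 nm. Intensities were expressed as fluorescein-equivalent values.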

[5] = qHTS assay to identify small molecule antagonists of the glucocorticoid receptor (GR) signaling pathway - cell viability counter screen (AID 720693); note: nearly all actives have a fitted effect of over 55% in size
[6] = qHTS assay for identifying genotoxic compounds that show differential cytotoxicity against isogenic chicken DT40 cell lines with known DNA damage response pathways - wild type cell line (AID 743012); note: nearly all actives have a fitted effect of over 60% in size; note: potency is the fitted concentration of half-maximal effect
Summary of the method: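 CellTiter-Glo luminescence readout of viability in wild type DT40 cells after 40 h compound exposure at 37 C/5% CO2; 300 cells/well; reagent incubated 30 min at room temperature before reading.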

[7] = qHTS assay for identifying genotoxic compounds that show differential cytotoxicity against isogenic chicken DT40 cell lines with known DNA damage response pathways - Rev3 mutant cell line (AID 743014); note: nearly all actives have a fitted effect of over 55% in size; note: potency is the fitted concentration of half-maximal effect
[8] = qHTS assay for identifying genotoxic compounds that show differential cytotoxicity against isogenic chicken DT40 cell lines with known DNA damage response pathways - Rad54/Ku70 mutant cell line (AID 743015); note: nearly all actives have a fitted effect of over 60% in size; note: potency is the fitted concentration of half-maximal effect
[9] = qHTS assay to identify small molecule antagonists of the androgen receptor (AR) signaling pathway using the MDA cell line - cell viability counter screen (AID 743041; note: nearly all actives have a fitted effect of over 45% in size)
Summary of the method: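 Cytotoxicity counter screen: MDA-kb2 AR-luc cells, compound + R1881, 16 h, 37C, 0% CO2; CellTiter-Fluor added at 15.5 h, fluorescence read after 30 min.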

[10] = qHTS assay to identify small molecule antagonists of the thyroid receptor (TR) signaling pathway - cell viability counter screen (AID 743064); note: nearly all actives have a fitted effect of over 50% in size; note: potency is the fitted concentration of half-maximal effect
Summary of the method: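 In-well cytotoxicity read by CellTiter-Fluor (30 min, 37 C) following 23.5 h exposure of GH3 cells bearing a TRE-luciferase sensor. Compounds were added alongside 1 nM (final) T3 to drive TR transactivation.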

[11] = test system: thyroid hormone receptor (rat, GH3 cells); test: qHTS assay to identify small molecule agonists of the thyroid receptor (TR) signaling pathway (AID 743066; calls by dose curve)
[12] = qHTS assay to identify small molecule antagonists of the estrogen receptor alpha (ER-alpha) signaling pathway using the BG1 cell line - cell viability counter screen (AID 743081);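 note: compound given together with 17beta-estradiol as the ER stimulus; nearly all actives have a fitted effect of over 45% in size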; note: potency is the fitted concentration of half-maximal effect
[13] = qHTS assay to identify small molecule that activate the aryl hydrocarbon receptor (AhR) signaling pathway - cell viability counter screen (AID 743086);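 note: HepG2 liver cells carrying the AhR DRE luciferase reporter; series mostly up to about 70 µM; nearly all actives have a fitted effect of over 45% in size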
Summary of the method: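 HepG2-AhR-luc (HG2L7.5c1) cells, 4000/well, treated 24 h at 37 C with compound; viability measured as CellTiter-Fluor fluorescence after 30 min in the same wells as the luciferase read.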

Aromatase (Homo sapiens) = Aromatase (Homo sapiens) (UniProt P11511); test: qHTS assay to identify aromatase inhibitors (AID 743083); note: series mostly up to about 70 µM; nearly all actives have a fitted effect of over 55% in size
[14] = qHTS assay for small molecule agonists of the p53 signaling pathway (AID 651631; calls by dose curve; note: nearly all actives have a fitted effect of over 15% in size)
Summary of the method: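 Readout was fluorescence from the LiveBLAzer FRET substrate, applied for 2 h at room temperature after 16 h compound exposure at 37 °C. Cells were the p53RE-bla HCT-116 line, with beta-lactamase driven by p53 response elements.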

[15] = qHTS assay for small molecules that induce genotoxicity in human embryonic kidney cells expressing luciferase-tagged ATAD5 (AID 651632); note: nearly all actives have a fitted effect of over 15% in size
Summary of the method: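 Luminescence read-out: after 16 hr compound exposure at 37C, ATAD5-luciferase HEK293T cells received Amplite, 30 min RT, then CCD imaging. A rise in signal marks genotoxic stress.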

[16] = qHTS assay for small molecule agonists of the p53 signaling pathway - cell viability (AID 651633; calls by dose curve; note: series mostly up to about 83 µM; nearly all actives have a fitted effect of over 30% in size)
Summary of the method: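 p53RE-bla cells were treated with compound for 16 hours at 37 C. Cytotoxicity was then measured as CellTiter-Glo luminescence after 30 min at room temperature.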

[17] = qHTS assay for small molecule disruptors of the mitochondrial membrane potential - cell viability (AID 720634; calls by dose curve;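 note: human HepG2 liver cancer cells; series mostly up to about 83 µM; nearly all actives have a fitted effect of over 20% in size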)
Summary of the method: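 Luminescence from CellTiter-Glo (ATP content) gave viability in HepG2 cells, read in the same wells as the MMP dye assay after 1 hr compound exposure at 37 C.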

[18] = qHTS assay to test for compound auto fluorescence at 590 nm (red) in HepG2 cells (AID 720674)
Summary of the method: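 HepG2 cells, 2,000 per well in MEM with 10% FBS, attached overnight at 37 C, then got 23 nL compound or DMSO. After 1 hr at 37 C, 5% CO2, red fluorescence was read at 540/590 nm against Rose Bengal sodium as reference.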

[19] = qHTS assay to test for compound auto fluorescence at 535 nm (green) in HepG2 cells (AID 720675)
[20] = qHTS assay to test for compound auto fluorescence at 460 nm (blue) in HEK293 cells (AID 720678)
Summary of the method: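 HEK293 cells (2,000/well, medium with 10% dialyzed FBS) attached 4-5 hr, then exposed to compound overnight at 37C, 5% CO2. Blue fluorescence read at 405/460 nm, with triamterene as reference fluorophore.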

[21] = qHTS assay to test for compound auto fluorescence at 590 nm (red) in HEK293 cells (AID 720679)
Summary of the method: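 HEK293 cells (2,000/well, 10% dialyzed FBS) attached 4-5 hr, then dosed with compound or DMSO and incubated overnight at 37C, 5% CO2. Red fluorescence read at 540/590 nm, Rose Bengal sodium as reference fluorophore.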

[22] = qHTS assay to test for compound auto fluorescence at 535 nm (green) in HEK293 cells (AID 720680)
[23] = qHTS assay to test for compound auto fluorescence at 590 nm (red) in HEK293 cell free culture (AID 720683)
Summary of the method: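 Cell-free wells of DMEM with 10% FBS received compound, and intrinsic fluorescence was read at excitation/emission 540/590 nm. Values expressed as equivalence to Rose Bengal sodium.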

[24] = qHTS assay to test for compound auto fluorescence at 590 nm (red) in HepG2 cell free culture (AID 720684)
Summary of the method: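 Rose Bengal sodium served as the reference for red signal. Test compounds were dispensed into serum-containing MEM (10% FBS) without cells, and plates were read at 540/590 nm.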

[25] = qHTS assay to test for compound auto fluorescence at 460 nm (blue) in HepG2 cell free culture (AID 720685)
Summary of the method: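 Cell-free plates of MEM plus 10% FBS received 23 nL compound or DMSO vehicle; blue-channel (405/460 nm) intensity scored against triamterene as reference fluorophore.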

[26] = qHTS assay to test for compound auto fluorescence at 535 nm (green) in HepG2 cell free culture (AID 720686)
[27] = qHTS assay to test for compound auto fluorescence at 460 nm (blue) in HepG2 cells (AID 720687)
Summary of the method: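 HepG2 cells in MEM with 10% FBS, attached overnight at 37 C, were exposed to compound or DMSO for 1 hr at 37 C, 5% CO2. Blue fluorescence was read at 405/460 nm, with triamterene as reference fluorophore.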

[28] = qHTS assay to identify small molecule antagonists of the thyroid receptor (TR) signaling pathway (AID 743065); note: potency is the fitted concentration of half-maximal effect; nearly all actives have a fitted effect of over 55% in size
Summary of the method: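 GH3.TRE-Luc rat pituitary cells (two TREs driving luciferase) were dosed with compound, then stimulated with 1 nM T3 (final) for 23.5 h at 37 C. ONE-Glo luminescence was the read-out, with CellTiter-Fluor fluorescence as the cytotoxicity counter-screen.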

[29] = target: Estrogen receptor (Homo sapiens) (UniProt P03372); test: qHTS assay to identify small molecule antagonists of the estrogen receptor alpha (ER-alpha) signaling pathway (AID 743069; active = well fitted curve in the direction sought with a large enough effect in the signal ratio in the repeat runs, not every such curve was filed as active; the % refers to the signal ratio)
Summary of the method: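 Beta-lactamase FRET fluorescence is read after 2 hr at room temperature with LiveBLAzer B/G substrate. Before that, ER-alpha-bla HEK293 cells sit 4 hr after plating, then receive compound plus 17beta-estradiol and incubate 18 hr at 37C.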

[30] = qHTS assay to identify small molecule antagonists of the estrogen receptor alpha (ER-alpha) signaling pathway - cell viability counter screen (AID 743074; calls by dose curve;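 note: HEK293 cells carrying ER-alpha-UAS-bla reporter stimulated with 17beta-estradiol; nearly all actives have a fitted effect of over 45% in size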)
[31] = target: Estrogen receptor (Homo sapiens) (UniProt P03372); test: qHTS assay to identify small molecule agonists of the estrogen receptor alpha (ER-alpha) signaling pathway (AID 743075; calls by dose curve;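 note: HEK293 GripTite cells with ER-alpha and UAS-driven beta-lactamase reporter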)
[32] = target: Estrogen receptor (Homo sapiens) (UniProt P03372); test: qHTS assay to identify small molecule agonists of the estrogen receptor alpha (ER-alpha) signaling pathway using the BG1 cell line (AID 743079); note: nearly all actives have a fitted effect of over 20% in size
[33] = qHTS assay to identify small molecule antagonists of the estrogen receptor alpha (ER-alpha) signaling pathway using the BG1 cell line (AID 743080; calls by dose curve;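 note: BG1 cells stimulated with 17beta-estradiol alongside compound; series mostly up to about 70 µM; nearly all actives have a fitted effect of over 25% in size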)
Summary of the method: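 BG1-Luc-4E2 cells (endogenous full-length ER-alpha, 4xERE luciferase) hormone-starved 5 days in charcoal-stripped FBS, plated 4,000/well for 24 h, then compound plus 17beta-estradiol for 21.5 h at 37 C; ONE-Glo luminescence read.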

[34] = qHTS assay to identify aromatase inhibitors - cell viability counter screen (AID 743084)

Measured: Potency

Sequence of Acetylcholinesterase (Homo sapiens) (P22303 whole entry, looked up): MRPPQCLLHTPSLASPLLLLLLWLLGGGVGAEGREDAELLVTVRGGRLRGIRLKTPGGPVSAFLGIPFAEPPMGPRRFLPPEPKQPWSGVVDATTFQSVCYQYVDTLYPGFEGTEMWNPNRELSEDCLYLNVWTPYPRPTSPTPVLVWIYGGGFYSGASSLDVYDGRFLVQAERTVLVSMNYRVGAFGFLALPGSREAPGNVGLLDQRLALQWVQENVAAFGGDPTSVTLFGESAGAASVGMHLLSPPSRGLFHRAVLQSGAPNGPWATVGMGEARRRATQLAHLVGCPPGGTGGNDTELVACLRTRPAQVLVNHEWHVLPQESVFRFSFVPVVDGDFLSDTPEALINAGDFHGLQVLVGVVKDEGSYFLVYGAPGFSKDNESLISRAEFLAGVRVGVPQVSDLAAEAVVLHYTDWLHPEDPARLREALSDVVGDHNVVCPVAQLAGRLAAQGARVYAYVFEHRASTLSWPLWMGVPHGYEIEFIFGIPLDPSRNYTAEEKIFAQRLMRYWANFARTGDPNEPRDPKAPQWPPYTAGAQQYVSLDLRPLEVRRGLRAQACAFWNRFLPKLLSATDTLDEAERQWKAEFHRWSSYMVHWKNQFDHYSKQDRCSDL
Sequence of Estrogen receptor (Homo sapiens) (P03372 whole entry, looked up): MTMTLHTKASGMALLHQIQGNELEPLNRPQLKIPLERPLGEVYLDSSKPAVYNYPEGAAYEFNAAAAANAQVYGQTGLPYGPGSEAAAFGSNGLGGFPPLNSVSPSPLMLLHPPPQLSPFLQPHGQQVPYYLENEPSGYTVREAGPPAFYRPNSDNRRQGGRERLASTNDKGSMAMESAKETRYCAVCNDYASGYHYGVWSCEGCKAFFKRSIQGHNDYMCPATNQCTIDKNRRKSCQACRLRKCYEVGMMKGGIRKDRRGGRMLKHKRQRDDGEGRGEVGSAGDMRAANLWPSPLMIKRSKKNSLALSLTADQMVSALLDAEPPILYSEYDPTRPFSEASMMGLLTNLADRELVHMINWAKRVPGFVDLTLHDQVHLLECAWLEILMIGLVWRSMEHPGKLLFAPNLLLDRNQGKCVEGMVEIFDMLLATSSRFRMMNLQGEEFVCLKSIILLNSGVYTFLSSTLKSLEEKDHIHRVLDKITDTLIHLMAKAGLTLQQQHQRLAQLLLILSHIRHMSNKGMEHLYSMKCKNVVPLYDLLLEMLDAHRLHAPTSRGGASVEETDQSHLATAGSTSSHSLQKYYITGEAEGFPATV
Sequence of Aromatase (Homo sapiens) (P11511 whole entry, looked up): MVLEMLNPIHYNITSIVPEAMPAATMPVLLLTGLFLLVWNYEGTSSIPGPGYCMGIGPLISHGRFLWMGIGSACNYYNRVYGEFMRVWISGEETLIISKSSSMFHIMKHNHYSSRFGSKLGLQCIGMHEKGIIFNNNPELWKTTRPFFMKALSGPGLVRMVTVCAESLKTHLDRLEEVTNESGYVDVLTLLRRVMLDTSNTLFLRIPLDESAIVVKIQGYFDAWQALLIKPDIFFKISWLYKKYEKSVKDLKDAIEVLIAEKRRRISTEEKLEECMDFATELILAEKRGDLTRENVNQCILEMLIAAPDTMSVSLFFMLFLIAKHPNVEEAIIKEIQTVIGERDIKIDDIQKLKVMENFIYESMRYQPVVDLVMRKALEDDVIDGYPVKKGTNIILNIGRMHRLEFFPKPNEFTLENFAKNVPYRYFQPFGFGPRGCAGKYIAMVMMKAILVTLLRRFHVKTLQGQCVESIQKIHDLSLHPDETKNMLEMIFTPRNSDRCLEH

COc1cc(C(=O)NCc2ccc(OCCN(C)C)cc2)cc(OC)c1OC
inactive: [1]

CC/C(=C(/c1ccc(O)cc1)c1ccc(OCCN(C)C)cc1)c1ccccc1
inactive: [1]

COc1cccc(-c2ccc(/C=C\CN3CCCCCC3)cc2Cl)c1
active: [2] 31.6 µM
inactive: [1]

CCCCCCCCCCC[C@@H](C[C@@H]1OC(=O)[C@H]1CCCCCC)OC(=O)[C@H](CC(C)C)NC=O
inactive: [1]

O=C(O)c1ccccc1[O-].O=C(O)c1ccccc1[O-].[Zn+2]
inactive: [3] | [4] | [5] | [6] | [7] | [8] | [9] | [10] | [11] | [12] | [13]

O=C(Nc1ccc(S(=O)(=O)N2CCOCC2)cc1)c1cc(Cl)ccc1NS(=O)(=O)c1ccc(Cl)s1
inactive: [2] | [1]

CCN(CC)CCNC(=O)c1cc(Br)c(N)cc1OC
inactive: [1]

CCCn1cc[n+](C)c1C
inactive: [2] | [1]

C1CCc2nnnn2CC1
inactive: Aromatase (Homo sapiens)

COc1ccc2cc(S(=O)(=O)N[C@H](CC(=O)N[C@H](Cc3ccc(CN4[C@H](C)CCC[C@@H]4C)cc3)C(=O)N(C)C(C)C)c3ccc4c(c3)OCO4)ccc2c1
inactive: [1]

COc1cc(C[C@H](C)N)c(OC)cc1Br
active: [6] 70.4 µM | [7] 62.7 µM | [8] 70.4 µM | [10] 70.4 µM | [28] 31.4 µM | [12] 15.8 µM
not listed: [1] | [2] | [9]
inactive: all other assays above

Oc1ccc(C(O)CNCCCCCCNCC(O)c2ccc(O)c(O)c2)cc1O (stereo unspecified)
inactive: [1]

CCC(=O)O[C@](Cc1ccccc1)(c1ccccc1)[C@H](C)CN(C)C
active: [6] 38 µM | [7] 60.3 µM | [8] 67.6 µM | [10] 26.9 µM | [28] 53.7 µM
not listed: [1] | [2] | [13] | Aromatase (Homo sapiens) | [29] | [30] | [31] | [32] | [33] | [34]
inactive: all other assays above
